PubChem BioAssay AID1159580 (chemical genetic matrix, 2015)
Out of some 5,500 compounds screened, about 2,000 (36%) were called active. Another 18% or so got no clear call; they are omitted. Rule as the data show it: active = normalized growth mostly below about 0.91 (no sharp cut-off); inconclusive = no clear call, values can overlap the other calls; inactive = mostly above about 0.92. The list shows a part of the results.

Assay: chemical genetic growth profiling, strain panel (AID 1159580);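 also: tested at 20 µM; growth read once vehicle control cultures reached saturation at 30 °C; 1 = growth at the plate median or of vehicle wells; lower values mean less growth of the strain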
Details: growth OD

Measured: normalized growth

C[n+]1ccccc1/C=N/O
inactive: S. cerevisiae deletion strains, locus YJR066W, strain TOR1, stronger effect = lower value 0.986 | S. cerevisiae deletion strains, locus YKL009W, strain mrt4, stronger effect = lower value 1.03 | S. cerevisiae deletion strains, locus YKL068W, stronger effect = lower value 1.01 | S. cerevisiae deletion strains, locus YKL085W, strain MDH1 (second series), stronger effect = lower value 1 | S. cerevisiae deletion strains, locus YKL085W, strain MDH1, stronger effect = lower value 1 | S. cerevisiae deletion strains, locus YKL160W, strain elf1, stronger effect = lower value 0.997 | S. cerevisiae deletion strains, locus YKL190W, strain CNB1, stronger effect = lower value 1.01 | S. cerevisiae deletion strains, locus YKR001C, strain vps1, stronger effect = lower value 0.989 | S. cerevisiae deletion strains, locus YKR026C, strain gcn3, stronger effect = lower value 1.01 | S. cerevisiae deletion strains, locus YKR091W, strain srl3, stronger effect = lower value 0.993 | S. cerevisiae deletion strains, locus YLL001W, strain dnm1, stronger effect = lower value 0.973 | S. cerevisiae deletion strains, locus YLL026W, stronger effect = lower value 0.996 | S. cerevisiae deletion strains, locus YLL041C, strain sdh2, stronger effect = lower value 0.985 | S. cerevisiae deletion strains, locus YLR027C, strain aat2, stronger effect = lower value 1.01 | S. cerevisiae deletion strains, locus YLR039C, strain RIC1, stronger effect = lower value 1.01 | S. cerevisiae deletion strains, locus YLR058C, strain SHM2, stronger effect = lower value 1.01 | S. cerevisiae deletion strains, locus YLR102C, strain apc9, stronger effect = lower value 0.994 | S. cerevisiae deletion strains, locus YLR113W, strain HOG1, stronger effect = lower value 0.999 | S. cerevisiae deletion strains, locus YLR221C, strain rsa3, stronger effect = lower value 1.02 | S. cerevisiae deletion strains, locus YLR258W, strain gsy2, stronger effect = lower value 0.991 | S. cerevisiae deletion strains, locus YLR262C, strain YPT6 (second series), stronger effect = lower value 1.02 | S. cerevisiae deletion strains, locus YLR262C, strain YPT6, stronger effect = lower value 1 | S. cerevisiae deletion strains, locus YLR268W, strain sec22, stronger effect = lower value 0.998 | S. cerevisiae deletion strains, locus YLR320W, strain mms22, stronger effect = lower value 0.981 | S. cerevisiae deletion strains, locus YLR330W, strain CHS5, stronger effect = lower value 1.01 | S. cerevisiae deletion strains, locus YLR342W, strain FKS1 (second series), stronger effect = lower value 1 | S. cerevisiae deletion strains, locus YLR342W, strain FKS1, stronger effect = lower value 1.02 | S. cerevisiae deletion strains, locus YLR357W, strain rsc2, stronger effect = lower value 0.958 | S. cerevisiae deletion strains, locus YLR370C, strain arc18, stronger effect = lower value 1.01 | S. cerevisiae deletion strains, locus YLR371W, strain rom2, stronger effect = lower value 0.993 | S. cerevisiae deletion strains, locus YLR384C, strain iki3, stronger effect = lower value 1 | S. cerevisiae deletion strains, locus YLR418C, strain cdc73, stronger effect = lower value 0.983 | S. cerevisiae deletion strains, locus YML016C, strain PPZ1, stronger effect = lower value 1.01 | S. cerevisiae deletion strains, locus YML032C, strain rad52, stronger effect = lower value 0.989 | S. cerevisiae deletion strains, locus YML120C, strain ndi1, stronger effect = lower value 1.02 | S. cerevisiae deletion strains, locus YML124C, strain tub3, stronger effect = lower value 1 | S. cerevisiae deletion strains, locus YMR058W, strain fet3, stronger effect = lower value 1.01 | S. cerevisiae deletion strains, locus YMR078C, strain ctf18, stronger effect = lower value 0.993 | S. cerevisiae deletion strains, locus YMR125W, strain sto1, stronger effect = lower value 1 | S. cerevisiae deletion strains, locus YMR129W, stronger effect = lower value 0.998 | S. cerevisiae deletion strains, locus YMR205C, strain PFK2, stronger effect = lower value 1.01 | S. cerevisiae deletion strains, locus YMR223W, strain ubp8, stronger effect = lower value 1.01 | S. cerevisiae deletion strains, locus YMR231W, strain pep5, stronger effect = lower value 0.996 | S. cerevisiae deletion strains, locus YMR307W, strain GAS1, stronger effect = lower value 0.992 | S. cerevisiae deletion strains, locus YNL067W, strain RPL9B, stronger effect = lower value 1 | S. cerevisiae deletion strains, locus YNL071W, strain lat1, stronger effect = lower value 1.01 | S. cerevisiae deletion strains, locus YNL128W, strain TEP1, stronger effect = lower value 1.02 | S. cerevisiae deletion strains, locus YNL153C, strain GIM3, stronger effect = lower value 1.01 | S. cerevisiae deletion strains, locus YNL183C, strain NPR1, stronger effect = lower value 0.924 | S. cerevisiae deletion strains, locus YNL209W, strain ssb2, stronger effect = lower value 1.02 | S. cerevisiae deletion strains, locus YNL233W, strain BNI4, stronger effect = lower value 0.999 | S. cerevisiae deletion strains, locus YNL248C, strain rpa49, stronger effect = lower value 0.978 | S. cerevisiae deletion strains, locus YNL250W, strain rad50, stronger effect = lower value 1.01 | S. cerevisiae deletion strains, locus YNL271C, strain bni1, stronger effect = lower value 1.01 | S. cerevisiae deletion strains, locus YNL298W, strain CLA4, stronger effect = lower value 1.01 | S. cerevisiae deletion strains, locus YNL307C, strain MCK1, stronger effect = lower value 0.992 | S. cerevisiae deletion strains, locus YNL322C, strain KRE1 (second series), stronger effect = lower value 0.991 | S. cerevisiae deletion strains, locus YNR049C, strain mso1, stronger effect = lower value 1.01 | S. cerevisiae deletion strains, locus YNR052C, strain pop2, stronger effect = lower value 1 | S. cerevisiae deletion strains, locus YOL006C, strain TOP1, stronger effect = lower value 1.01 | S. cerevisiae deletion strains, locus YOL012C, strain htz1 1.12 | S. cerevisiae deletion strains, locus YOL147C, strain pex11, stronger effect = lower value 1 | S. cerevisiae deletion strains, locus YOR001W, strain rrp6, stronger effect = lower value 0.992 | S. cerevisiae deletion strains, locus YOR061W, strain CKA2, stronger effect = lower value 1.01 | S. cerevisiae deletion strains, locus YOR069W, strain VPS5, stronger effect = lower value 1.01 | S. cerevisiae deletion strains, locus YOR070C, strain gyp1, stronger effect = lower value 1 | S. cerevisiae deletion strains, locus YOR080W, strain dia2, stronger effect = lower value 1 | S. cerevisiae deletion strains, locus YOR083W, strain WHI5, stronger effect = lower value 0.948 | S. cerevisiae deletion strains, locus YOR106W, strain vam3, stronger effect = lower value 0.995 | S. cerevisiae deletion strains, locus YOR136W, strain idh2, stronger effect = lower value 0.993 | S. cerevisiae deletion strains, locus YOR144C, strain elg1, stronger effect = lower value 0.994 | S. cerevisiae deletion strains, locus YOR184W, strain ser1, stronger effect = lower value 0.985 | S. cerevisiae deletion strains, locus YOR231W, strain MKK1, stronger effect = lower value 1.02 | S. cerevisiae deletion strains, locus YOR265W, strain rbl2, stronger effect = lower value 1 | S. cerevisiae deletion strains, locus YOR270C, strain vph1, stronger effect = lower value 1.04 | S. cerevisiae deletion strains, locus YOR290C, strain snf2, stronger effect = lower value 1.03 | S. cerevisiae deletion strains, locus YOR316C, strain cot1, stronger effect = lower value 1 | S. cerevisiae deletion strains, locus YPL051W, strain arl3, stronger effect = lower value 1.02 | S. cerevisiae deletion strains, locus YPL055C, strain LGE1, stronger effect = lower value 1.04 | S. cerevisiae deletion strains, locus YPL078C, strain atp4, stronger effect = lower value 0.992 | S. cerevisiae deletion strains, locus YPL106C, strain sse1, stronger effect = lower value 0.99 | S. cerevisiae deletion strains, locus YPL240C, strain hsp82, stronger effect = lower value 1 | S. cerevisiae deletion strains, locus YPL256C, strain CLN2, stronger effect = lower value 1.01 | S. cerevisiae deletion strains, locus YPR119W, strain clb2, stronger effect = lower value 0.998 | S. cerevisiae deletion strains, locus YPR141C, strain kar3, stronger effect = lower value 0.997 | S. cerevisiae deletion strains, locus YPR163C, strain tif3, stronger effect = lower value 1.01 | S. cerevisiae deletion strains, locus YPR167C, strain met16, stronger effect = lower value 0.992 | S. cerevisiae deletion strains, strain wtn01, stronger effect = lower value 0.993 | S. cerevisiae strains, strain wild type, stronger effect = lower value 1.01
